Of roughly 8,800 targets only a part is listed; those with a hit were picked by preference. About 0.5% of all pairs of compound and target were hits.
What follows are targets tested with COc1cc(Nc2ncc3c(n2)-c2ccc(Cl)cc2C(c2c(F)cccc2OC)=NC3)ccc1C(=O)O [alisertib] (assay: log2 fold change, soluble protein after heating vs DMSO (PISA); higher = thermal stabilisation; K562 lysate, 10 uM; active = over 0.2 and 3.5 SD of the protein, either way, in both replicates (recomputed)).
Method in brief: (§1)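 Following dounce homogenisation of K562 pellets in PBS pH 7.4 with 1 mM MgCl2, crude extract at 1 mg/mL protein was incubated for 30 min with 10 μM compound. Aliquots were then heated for 3 min over 48°C-58°C and pooled, NP-40 was added to 0.5% at 4°C, and soluble protein was recovered as the supernatant at 21,000xg for 90 min. Channel-sum-equalised TMTpro 16plex LC-MS/MS quantified this protein. Each value, from duplicates, is a log-two fold change in thermal stability relative to solvent controls.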

Sequence of UniProt P00156 (P00156 whole entry, looked up): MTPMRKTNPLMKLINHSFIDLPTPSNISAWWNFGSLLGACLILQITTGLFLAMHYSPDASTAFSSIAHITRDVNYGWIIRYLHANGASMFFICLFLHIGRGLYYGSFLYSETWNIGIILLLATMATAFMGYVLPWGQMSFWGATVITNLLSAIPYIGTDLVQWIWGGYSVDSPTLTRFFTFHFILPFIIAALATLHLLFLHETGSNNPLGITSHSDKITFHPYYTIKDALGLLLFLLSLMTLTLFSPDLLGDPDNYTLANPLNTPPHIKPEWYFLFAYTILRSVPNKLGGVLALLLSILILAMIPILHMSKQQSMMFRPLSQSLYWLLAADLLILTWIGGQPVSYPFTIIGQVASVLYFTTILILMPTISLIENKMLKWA
Sequence of UniProt Q5SRE5 (Q5SRE5 whole entry, looked up): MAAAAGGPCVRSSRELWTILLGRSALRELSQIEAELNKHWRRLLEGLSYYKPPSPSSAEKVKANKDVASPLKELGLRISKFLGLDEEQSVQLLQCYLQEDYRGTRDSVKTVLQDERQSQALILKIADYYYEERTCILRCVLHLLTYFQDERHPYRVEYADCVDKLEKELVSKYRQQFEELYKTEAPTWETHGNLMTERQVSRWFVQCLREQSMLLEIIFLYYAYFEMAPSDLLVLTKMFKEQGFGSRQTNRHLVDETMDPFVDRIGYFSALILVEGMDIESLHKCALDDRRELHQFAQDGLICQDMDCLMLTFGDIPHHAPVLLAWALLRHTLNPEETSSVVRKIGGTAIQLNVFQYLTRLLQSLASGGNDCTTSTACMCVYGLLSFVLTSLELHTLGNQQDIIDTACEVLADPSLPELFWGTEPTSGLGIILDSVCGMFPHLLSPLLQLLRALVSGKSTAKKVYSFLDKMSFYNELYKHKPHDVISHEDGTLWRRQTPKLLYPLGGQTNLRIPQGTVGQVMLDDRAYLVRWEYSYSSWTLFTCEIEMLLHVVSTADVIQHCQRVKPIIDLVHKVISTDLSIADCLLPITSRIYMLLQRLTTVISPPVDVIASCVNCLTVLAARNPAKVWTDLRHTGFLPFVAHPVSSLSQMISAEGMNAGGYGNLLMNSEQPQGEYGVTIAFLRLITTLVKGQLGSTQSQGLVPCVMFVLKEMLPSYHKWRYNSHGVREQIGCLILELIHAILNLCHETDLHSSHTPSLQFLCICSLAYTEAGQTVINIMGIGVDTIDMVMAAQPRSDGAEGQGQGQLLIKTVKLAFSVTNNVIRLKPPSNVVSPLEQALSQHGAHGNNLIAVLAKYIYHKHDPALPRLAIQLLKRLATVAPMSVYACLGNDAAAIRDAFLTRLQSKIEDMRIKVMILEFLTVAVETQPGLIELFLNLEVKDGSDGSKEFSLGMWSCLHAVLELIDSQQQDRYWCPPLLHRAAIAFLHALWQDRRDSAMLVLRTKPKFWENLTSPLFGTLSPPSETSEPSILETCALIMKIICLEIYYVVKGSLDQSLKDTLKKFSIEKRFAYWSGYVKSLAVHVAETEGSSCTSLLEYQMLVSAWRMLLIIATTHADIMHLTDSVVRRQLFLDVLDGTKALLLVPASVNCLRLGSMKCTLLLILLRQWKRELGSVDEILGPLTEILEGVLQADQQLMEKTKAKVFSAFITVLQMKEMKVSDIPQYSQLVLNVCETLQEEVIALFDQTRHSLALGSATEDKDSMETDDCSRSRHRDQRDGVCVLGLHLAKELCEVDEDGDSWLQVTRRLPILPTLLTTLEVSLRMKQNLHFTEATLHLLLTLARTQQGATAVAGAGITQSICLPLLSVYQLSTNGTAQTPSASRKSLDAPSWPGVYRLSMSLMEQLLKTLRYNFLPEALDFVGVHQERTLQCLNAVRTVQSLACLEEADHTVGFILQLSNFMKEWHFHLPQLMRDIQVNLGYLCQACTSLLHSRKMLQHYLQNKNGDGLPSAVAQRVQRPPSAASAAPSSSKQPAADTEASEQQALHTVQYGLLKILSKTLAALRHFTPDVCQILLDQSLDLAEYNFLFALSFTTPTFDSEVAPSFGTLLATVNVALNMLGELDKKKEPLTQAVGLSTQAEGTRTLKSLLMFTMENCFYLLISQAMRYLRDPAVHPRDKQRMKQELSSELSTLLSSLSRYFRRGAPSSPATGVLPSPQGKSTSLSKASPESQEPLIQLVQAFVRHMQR
Sequence of UniProt Q13153 (Q13153 whole entry, looked up): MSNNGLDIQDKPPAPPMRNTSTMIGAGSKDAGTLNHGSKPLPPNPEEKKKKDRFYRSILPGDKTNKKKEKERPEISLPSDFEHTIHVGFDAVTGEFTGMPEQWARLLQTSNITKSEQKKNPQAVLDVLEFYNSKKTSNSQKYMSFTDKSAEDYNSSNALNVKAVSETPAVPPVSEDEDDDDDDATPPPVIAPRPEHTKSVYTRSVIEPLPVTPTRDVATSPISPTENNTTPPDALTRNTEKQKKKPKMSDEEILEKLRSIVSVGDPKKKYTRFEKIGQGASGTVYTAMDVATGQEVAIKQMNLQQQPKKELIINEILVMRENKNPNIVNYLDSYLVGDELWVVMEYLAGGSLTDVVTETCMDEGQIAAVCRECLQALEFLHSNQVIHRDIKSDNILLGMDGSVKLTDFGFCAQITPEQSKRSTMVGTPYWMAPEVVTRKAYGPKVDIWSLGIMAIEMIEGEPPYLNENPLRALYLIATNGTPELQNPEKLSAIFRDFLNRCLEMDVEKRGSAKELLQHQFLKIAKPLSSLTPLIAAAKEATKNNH
Sequence of UniProt Q9BSD7 (Q9BSD7 whole entry, looked up): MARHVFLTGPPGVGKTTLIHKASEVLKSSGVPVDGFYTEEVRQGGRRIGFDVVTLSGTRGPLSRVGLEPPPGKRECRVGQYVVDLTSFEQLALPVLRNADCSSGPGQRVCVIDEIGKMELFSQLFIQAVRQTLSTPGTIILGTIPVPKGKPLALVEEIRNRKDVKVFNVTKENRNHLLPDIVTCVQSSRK
Sequence of UniProt Q6N063 (Q6N063 whole entry, looked up): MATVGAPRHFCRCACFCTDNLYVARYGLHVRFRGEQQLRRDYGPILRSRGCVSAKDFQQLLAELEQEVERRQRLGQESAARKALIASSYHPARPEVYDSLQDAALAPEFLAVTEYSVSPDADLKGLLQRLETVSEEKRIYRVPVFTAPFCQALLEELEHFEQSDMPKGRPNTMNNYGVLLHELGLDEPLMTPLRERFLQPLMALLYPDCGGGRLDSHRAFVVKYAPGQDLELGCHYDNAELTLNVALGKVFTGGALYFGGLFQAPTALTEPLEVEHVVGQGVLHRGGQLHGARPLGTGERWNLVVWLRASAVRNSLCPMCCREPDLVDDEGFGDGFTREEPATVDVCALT
Sequence of UniProt Q9Y530 (Q9Y530 whole entry, looked up): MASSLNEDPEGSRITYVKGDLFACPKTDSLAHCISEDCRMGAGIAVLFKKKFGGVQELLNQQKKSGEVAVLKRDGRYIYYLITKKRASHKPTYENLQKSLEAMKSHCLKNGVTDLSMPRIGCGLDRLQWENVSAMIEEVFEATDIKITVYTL
Sequence of UniProt O00159 (O00159 whole entry, looked up): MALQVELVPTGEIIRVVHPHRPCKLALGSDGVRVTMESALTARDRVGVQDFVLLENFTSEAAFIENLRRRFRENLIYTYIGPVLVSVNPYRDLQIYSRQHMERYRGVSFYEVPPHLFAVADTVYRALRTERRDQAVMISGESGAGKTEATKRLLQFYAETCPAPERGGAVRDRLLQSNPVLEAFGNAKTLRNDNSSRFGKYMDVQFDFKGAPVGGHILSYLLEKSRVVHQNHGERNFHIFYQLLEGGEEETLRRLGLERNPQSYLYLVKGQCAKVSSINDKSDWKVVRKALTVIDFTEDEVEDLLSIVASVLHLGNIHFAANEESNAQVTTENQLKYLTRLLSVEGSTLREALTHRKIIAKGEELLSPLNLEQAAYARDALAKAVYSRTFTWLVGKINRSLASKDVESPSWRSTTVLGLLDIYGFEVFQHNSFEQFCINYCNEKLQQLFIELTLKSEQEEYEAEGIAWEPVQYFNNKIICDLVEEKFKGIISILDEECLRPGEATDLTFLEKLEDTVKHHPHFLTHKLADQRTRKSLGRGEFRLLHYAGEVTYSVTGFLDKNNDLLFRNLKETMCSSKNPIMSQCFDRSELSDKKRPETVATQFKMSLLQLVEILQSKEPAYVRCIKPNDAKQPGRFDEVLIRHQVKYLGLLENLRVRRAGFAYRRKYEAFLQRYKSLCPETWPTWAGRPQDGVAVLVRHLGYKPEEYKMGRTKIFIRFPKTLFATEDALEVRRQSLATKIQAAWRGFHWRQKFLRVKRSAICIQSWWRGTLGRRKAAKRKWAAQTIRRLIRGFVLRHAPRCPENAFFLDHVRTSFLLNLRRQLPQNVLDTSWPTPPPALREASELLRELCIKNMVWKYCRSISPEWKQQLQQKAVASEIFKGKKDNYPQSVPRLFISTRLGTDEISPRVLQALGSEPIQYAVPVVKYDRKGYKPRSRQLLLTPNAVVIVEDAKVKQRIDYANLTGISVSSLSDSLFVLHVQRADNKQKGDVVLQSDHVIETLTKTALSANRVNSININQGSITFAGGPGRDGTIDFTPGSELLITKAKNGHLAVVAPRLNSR
Sequence of UniProt Q99417 (Q99417 whole entry, looked up): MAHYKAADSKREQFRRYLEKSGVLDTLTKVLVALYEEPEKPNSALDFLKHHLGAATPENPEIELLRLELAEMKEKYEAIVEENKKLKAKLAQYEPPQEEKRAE
Sequence of UniProt Q9BZD4 (Q9BZD4 whole entry, looked up): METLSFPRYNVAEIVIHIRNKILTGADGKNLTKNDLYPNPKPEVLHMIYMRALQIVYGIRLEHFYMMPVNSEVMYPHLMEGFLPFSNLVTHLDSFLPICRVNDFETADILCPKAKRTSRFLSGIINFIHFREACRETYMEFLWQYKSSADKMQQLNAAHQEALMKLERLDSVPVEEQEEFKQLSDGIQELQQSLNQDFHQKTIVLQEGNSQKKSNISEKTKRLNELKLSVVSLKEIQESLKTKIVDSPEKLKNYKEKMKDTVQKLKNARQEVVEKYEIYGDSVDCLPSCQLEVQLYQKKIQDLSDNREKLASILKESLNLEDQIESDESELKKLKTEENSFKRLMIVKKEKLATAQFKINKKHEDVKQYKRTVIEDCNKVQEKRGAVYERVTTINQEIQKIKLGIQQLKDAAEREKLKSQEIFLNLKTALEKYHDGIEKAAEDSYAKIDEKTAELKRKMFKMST

log2 fold change, inactive:
NAT1 (UniProt P18440) 0.035
MYCBP (UniProt Q99417) 0.022
PAK4 (UniProt O96013) 0.002
NUMBL (UniProt Q9Y6R0) -0.064
MYD88 isoform 6 (UniProt Q99836) 0.021
NNMT (UniProt P40261) 0
NR3C1 isoform 3 (UniProt P04150) 0.045
NOSTRIN (UniProt Q8IVI9) -0.019
MYO1C (UniProt O00159) 0.008
NTPCR (UniProt Q9BSD7) 0.007
OGFR (UniProt Q9NZT2) -0.003
OARD1 (UniProt Q9Y530) 0.011
NEDD8 (UniProt Q15843) 0.021
PAK1 (UniProt Q13153) 0.016
NF1 (UniProt P21359) 0.03
OGT (UniProt O15294) 0.01
NPLOC4 isoform 2 (UniProt Q8TAT6) 0.004
MYCBP2 (UniProt O75592) 0.007
NUP188 (UniProt Q5SRE5) -0.007
NUF2 (UniProt Q9BZD4) -0.012
NCAPH2 (UniProt Q6IBW4) -0.027
NARS2 (UniProt Q96I59) -0.006
NCOR2 (UniProt C9J0Q5) 0.036
MTCH2 (UniProt Q9Y6C9) 0.013
NTMT1 (UniProt Q9BV86) -0.007
OGFOD2 (UniProt Q6N063) 0.009
OCRL (UniProt Q01968) 0.016
NOA1 (UniProt Q8NC60) 0.039
OPA1 isoform 2 (UniProt O60313) 0.03
NACC1 (UniProt Q96RE7) 0.018
NFIC (UniProt P08651) 0
PBK (UniProt Q96KB5) -0.013
NUMB (UniProt P49757) -0.031
NEK7 (UniProt Q8TDX7) 0.038
MT-CYB (UniProt P00156) -0.131

These targets were tested with COc1cc2nc(-c3cc(F)ccc3O)nc(N[C@@H]3CNC[C@H]3C(C)(C)O)c2cc1OC in the same assay as above.
Method in brief: as §1

log2 fold change, inactive:
NAT1 (UniProt P18440) 0.039
MYCBP (UniProt Q99417) -0.001
PAK4 (UniProt O96013) 0.241
NUMBL (UniProt Q9Y6R0) 0.044
MYD88 isoform 6 (UniProt Q99836) -0.005
NNMT (UniProt P40261) 0.009
NR3C1 isoform 3 (UniProt P04150) -0.001
NOSTRIN (UniProt Q8IVI9) 0
MYO1C (UniProt O00159) 0.01
NTPCR (UniProt Q9BSD7) 0.058
OGFR (UniProt Q9NZT2) -0.003
OARD1 (UniProt Q9Y530) 0.028
NEDD8 (UniProt Q15843) -0.03
PAK1 (UniProt Q13153) 0.02
NF1 (UniProt P21359) 0.006
OGT (UniProt O15294) 0.007
NPLOC4 isoform 2 (UniProt Q8TAT6) -0.007
MYCBP2 (UniProt O75592) 0.032
NUP188 (UniProt Q5SRE5) 0.025
NUF2 (UniProt Q9BZD4) 0.013
NCAPH2 (UniProt Q6IBW4) 0.01
NARS2 (UniProt Q96I59) -0.01
NCOR2 (UniProt C9J0Q5) 0.017
MTCH2 (UniProt Q9Y6C9) -0.062
NTMT1 (UniProt Q9BV86) -0.016
OGFOD2 (UniProt Q6N063) -0.014
OCRL (UniProt Q01968) -0.082
NOA1 (UniProt Q8NC60) 0.023
OPA1 isoform 2 (UniProt O60313) -0.041
NACC1 (UniProt Q96RE7) -0.012
NFIC (UniProt P08651) -0.025
PBK (UniProt Q96KB5) -0.003
NUMB (UniProt P49757) -0.007
NEK7 (UniProt Q8TDX7) 0.057
MT-CYB (UniProt P00156) 0.062

These targets were tested with COc1cc2ncnc(Nc3ccc(F)c(Cl)c3)c2cc1OCCCN1CCOCC1 [gefitinib] in the same assay as above.
Method in brief: as §1

log2 fold change, inactive:
NAT1 (UniProt P18440) 0.031
MYCBP (UniProt Q99417) -0.029
PAK4 (UniProt O96013) -0.027
NUMBL (UniProt Q9Y6R0) 0.09
MYD88 isoform 6 (UniProt Q99836) -0.039
NNMT (UniProt P40261) 0.004
NR3C1 isoform 3 (UniProt P04150) 0.013
NOSTRIN (UniProt Q8IVI9) 0.004
MYO1C (UniProt O00159) -0.02
NTPCR (UniProt Q9BSD7) -0.057
OGFR (UniProt Q9NZT2) -0.004
OARD1 (UniProt Q9Y530) -0.014
NEDD8 (UniProt Q15843) -0.148
PAK1 (UniProt Q13153) -0.06
NF1 (UniProt P21359) 0.058
OGT (UniProt O15294) -0.015
NPLOC4 isoform 2 (UniProt Q8TAT6) -0.018
MYCBP2 (UniProt O75592) -0.004
NUP188 (UniProt Q5SRE5) 0.011
NUF2 (UniProt Q9BZD4) -0.033
NCAPH2 (UniProt Q6IBW4) -0.048
NARS2 (UniProt Q96I59) -0.016
NCOR2 (UniProt C9J0Q5) 0.049
MTCH2 (UniProt Q9Y6C9) -0.007
NTMT1 (UniProt Q9BV86) 0.057
OGFOD2 (UniProt Q6N063) -0.065
OCRL (UniProt Q01968) 0.049
NOA1 (UniProt Q8NC60) -0.042
OPA1 isoform 2 (UniProt O60313) -0.003
NACC1 (UniProt Q96RE7) -0.019
NFIC (UniProt P08651) 0.117
PBK (UniProt Q96KB5) -0.023
NUMB (UniProt P49757) 0.052
NEK7 (UniProt Q8TDX7) -0.049
MT-CYB (UniProt P00156) 0.102

Reference: the supplement of paper PMC10849652
